Drawing on PubChem BioAssay (EPA / NIEHS), this text covers outcome and AC50 for 23 compounds.

Read-out in assay [1]: Transforming Growth Factor (TGFB1), TGFB1 (gene 7040)
The assay is described as follows: LTEA_HepaRG_TGFB1: Life Technologies and Expression Analysis (LTEA) Assay for Transforming Growth Factor (TGFB1) Transporter using HepaRG (AID 2283533). The note with it: mRNA level, 48 h; actives raise or lower the signal. The method in brief: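 HepaRG, 48 h post-plating, switched to serum-free induction medium; chemicals 100 uM top, half-log, 8 pts, 0.5% DMSO, dup; 48 h exposure; RNA → Fluidigm TaqMan qRT-PCR; norm ACTB/GAPDH/POLR2A; bidirectional fit vs DMSO.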

Read-out in assay [2]: Tumor necrosis factor receptor 1 (TNFRSF1A), TNFRSF1A (gene 7132)
The assay is described as follows: LTEA_HepaRG_TNFRSF1A: Life Technologies and Expression Analysis (LTEA) Assay for Tumor necrosis factor receptor 1 (TNFRSF1A) using HepaRG (AID 2283535). The note with it: mRNA level, 48 h; actives raise or lower the signal. The method in brief:
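Read-out is TNFRSF1A transcript level by TaqMan qRT-PCR, normalized to three housekeeping genes, scored as gain or loss of signal versus 0.5% DMSO. Human HepaRG cells received test chemicals for 48 h at up to 100 uM (half-log series).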

Read-out in assay [3]: Thyroid Hormone Responsive (THRSP), THRSP (gene 7069)
Put plainly: LTEA_HepaRG_THRSP: Life Technologies and Expression Analysis (LTEA) Assay for Thyroid Hormone Responsive (THRSP) using HepaRG (AID 2283536). The note with it: mRNA level, 48 h; actives raise or lower the signal. In outline:
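THRSP transcript quantified by Fluidigm qRT-PCR against three housekeeping genes after 48 h chemical exposure of HepaRG cells in serum-free induction medium; eight-point half-log series, top 100 uM, 0.5% DMSO vehicle, duplicate wells.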

Read-out in assay [4]: Cellular tumor antigen p53 (Homo sapiens) (UniProt P04637)
The assay is described as follows: LTEA_HepaRG_TP53: Life Technologies and Expression Analysis (LTEA) Assay for Tumor Protein P53 (TP53) using HepaRG (AID 2283537). As to conditions: mRNA level, 48 h; actives raise or lower the signal. The method in brief:
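HepaRG, 48 h exposure, top 100 uM, half-log 8-point, 0.5% DMSO vehicle, duplicates. Read: TP53 mRNA by TaqMan qRT-PCR, normalised to ACTB/GAPDH/POLR2A; bidirectional fit vs DMSO.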

Read-out in assay [5]: UDP glucuronosyltransferase (UGT1A1), UGT1A1 (gene 54658)
The assay is described as follows: LTEA_HepaRG_UGT1A1: Life Technologies and Expression Analysis (LTEA) Assay for UDP glucuronosyltransferase (UGT1A1) using HepaRG (AID 2283538). The note with it: mRNA level, 48 h; actives raise or lower the signal. The method in brief:
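HepaRG, 48 h chemical exposure (top 100 uM, half-log 8-pt, 0.5% DMSO vehicle), duplicate wells; qRT-PCR (TaqMan, Fluidigm array) for UGT1A1 mRNA, housekeeping-normalized; bidirectional curve fit vs DMSO baseline.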

Read-out in assay [6]: UDP glucuronosyltransferase (UGT1A6), UGT1A6 (gene 54578)
Put plainly: LTEA_HepaRG_UGT1A6: Life Technologies and Expression Analysis (LTEA) Assay for UDP glucuronosyltransferase (UGT1A6) using HepaRG (AID 2283539). The note with it: mRNA level, 48 h; actives raise or lower the signal. The method in brief: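 HepaRG, 48 h post-plating switch to serum-free induction medium; chemical 48 h, 100 uM top, half-log x8, duplicate, 0.5% DMSO. Phenobarbital 1mM induction control. UGT1A6 mRNA by TaqMan qRT-PCR; gain/loss fit vs DMSO.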

Read-out in assay [7]: X-box binding protein 1 (XBP1), XBP1 (gene 7494)
Put plainly: LTEA_HepaRG_XBP1: Life Technologies and Expression Analysis (LTEA) Assay for X-box binding protein 1 (XBP1) using HepaRG (AID 2283540). The note with it: mRNA level, 48 h; actives raise or lower the signal. In outline:
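Transcript levels of XBP1, measured by qRT-PCR and normalised to three housekeeping genes, were fitted bidirectionally relative to 0.5% DMSO controls. Human HepaRG cells received eight-point half-log dilutions from 100 uM for 48 h.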

A short description of assay [8]: LTEA_HepaRG_LDH_cytotoxicity: Cytotoxicity Assessment in the Life Technologies and Expression Analysis (LTEA) Assay (AID 2283563; active = hit-call score of the fitted dose curve at least 0.9, where 1 is the maximum;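 for AC50: LDH activity released into spent culture medium as a marker of cell death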). The method in brief:
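Cells were thawed and plated for 48 h. Medium was then replaced with serum-free induction medium. Chemicals (8 half-log points, maximum 100 uM, 0.5% DMSO) were added in duplicate for 48 h, after which spent medium was assayed for LDH.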

Assay [9] can be described thus: ATG_XTT_Cytotoxicity: Cytotoxicity Assessment in the Attagene TRANS-FACTORIAL HepG2 Assay (AID 2283584; active = hit-call score of the fitted dose curve at least 0.9, where 1 is the maximum). In outline:
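Cells: human HepG2, transiently transfected with MRTU reporter constructs. Exposure 24 h. Readout: XTT, cell number. Baseline/neg ctrl DMSO; loss-of-signal scored.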

Records with an inconclusive call do not appear. Active and inactive are the calls of the source. Rule for the calls, unless noted: active = hit-call score of the fitted dose curve at least 0.9, where 1 is the maximum; inactive = score below 0.9.

Chain of Cellular tumor antigen p53 (Homo sapiens) (P04637 whole entry, looked up): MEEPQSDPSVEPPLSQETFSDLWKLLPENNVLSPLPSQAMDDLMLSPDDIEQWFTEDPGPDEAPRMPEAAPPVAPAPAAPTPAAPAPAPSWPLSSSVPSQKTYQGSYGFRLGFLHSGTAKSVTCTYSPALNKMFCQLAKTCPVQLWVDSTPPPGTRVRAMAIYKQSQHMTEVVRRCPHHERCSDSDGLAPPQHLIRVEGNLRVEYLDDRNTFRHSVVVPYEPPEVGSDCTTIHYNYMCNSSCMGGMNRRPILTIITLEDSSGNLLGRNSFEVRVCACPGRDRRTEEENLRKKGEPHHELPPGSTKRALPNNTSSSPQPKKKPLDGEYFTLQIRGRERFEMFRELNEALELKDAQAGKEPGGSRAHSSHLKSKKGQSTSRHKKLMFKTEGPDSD

Regarding `CCOC(=O)c1ccc(C2CCC(NC[C@H](O)COc3ccc(O)c(NS(C)(=O)=O)c3)CC2)cc1` (some centres undefined), the outcome in assay [1], in [2], in assay [3], in assay [4], in assay [5] and in [6] was inactive. Moreover, the result in [7] and in [8] was inactive.
Turning to `CC(C)CC(C)(O)C#CC(C)(O)CC(C)C` (centres undefined), the call in assay [1], in assay [2], in assay [3], in assay [4], in [5] and in [6] was inactive. Further, the compound was called inactive in assay [7] and in assay [8].
As to `CC(C)=CCC/C(C)=C\CO`, the result in [1], in assay [2], in [3], in [4], in [5] and in assay [6] was inactive. Moreover, the result in [7] and in assay [8] was inactive.
Turning to `CC(O)CN(CCN(CC(C)O)CC(C)O)CC(C)O` (centres undefined), the call in [1], in assay [2], in assay [3], in assay [4], in assay [5] and in [6] was inactive. The call in assay [7] and in assay [8] was inactive.
Consider `O=P(OC(CCl)CCl)(OC(CCl)CCl)OC(CCl)CCl`, for which the AC50 in assay [1] is 62.9 µM (active); in [2] it was 0.231 µM (active); in assay [3] it was 94.4 µM (active); in [4], 86.6 µM (active); in [5], 88.6 µM (active); in [6] it was 10.1 µM (active). In addition, the compound was classed as inactive in [7] and in [8].
As to `CC(C)(O)c1coc(S(=O)(=O)NC(=O)Nc2c3c(cc4c2CCC4)CCC3)c1`, the compound was classed as inactive in assay [1], in assay [2], in assay [3], in [4], in assay [6] and in assay [7]. For the same compound, the call in [8] was inactive. The AC50 in assay [5] was 21.5 µM (active).
Consider `O=c1n(CC2CO2)c(=O)n(CC2CO2)c(=O)n1CC1CO1` (centres undefined), for which the compound was classed as inactive in assay [1], in assay [2], in assay [3], in [5], in assay [6] and in assay [7]. In addition, the compound was called inactive in assay [8] and in [9]. In assay [4], the AC50 was 90.1 µM (active).
In the case of `CCCC(=O)OCC`, the result in assay [1], in assay [2], in [3], in [4], in [5] and in assay [6] was inactive. Moreover, the call in assay [7] and in assay [8] was inactive.
`Cc1[nH]cnc1C[C@H]1CCc2c(C)c3ccccc3n2C1=O`: the result in assay [1] and in assay [3] was inactive. In addition, the AC50 in [2] was 63.7 µM (active); in [4], 73.7 µM (active); in assay [5], 64.3 µM (active); in [6], 33.5 µM (active); in assay [7], 10.4 µM (active); in [8], 27.6 µM (active).
Take `O=C(O)CC(O)C(=O)O` (centres undefined): the compound was called inactive in assay [1], in [2], in [3], in assay [4], in assay [5] and in assay [6]. Further, the compound was called inactive in [7] and in assay [8].
As to `CCOc1cccc(-n2cc(C(=O)N3CCN(c4cc(C(=O)O)c5ccccc5c4)CC3)nc2-c2ccc(C)cc2)c1`, the AC50 in assay [1] is 83.7 µM (active); in assay [2], 80.3 µM (active); in assay [3] it was 26.3 µM (active); in [4], 91.5 µM (active); in [5], 75.9 µM (active); in assay [6], 75.1 µM (active). In addition, the AC50 in assay [7] is 88.1 µM (active); in assay [8], 36.3 µM (active).
As to `CCOC(=O)CC(CC(=O)OCC)(OC(C)=O)C(=O)OCC`, the compound was classed as inactive in assay [1], in [2], in assay [3], in [4], in assay [5] and in assay [6]. The outcome in assay [7], in assay [8] and in [9] was inactive.
On to `C=CC(=C)CCC=C(C)C`, for which the outcome in assay [1], in assay [2], in assay [3], in assay [4], in assay [5] and in assay [6] was inactive. Besides, the outcome in [7] and in assay [8] was inactive.
In the case of `O=C(O)c1cc(N=Nc2ccc(S(=O)(=O)Nc3ccccn3)cc2)ccc1O`, the result in assay [1], in [2], in assay [3], in [4], in assay [5] and in assay [6] was inactive. Moreover, the result in assay [7], in assay [8] and in [9] was inactive.
Regarding `Oc1ccc2c(c1)-c1ccccc1C2`, the compound was classed as inactive in [1], in assay [2], in assay [4], in assay [6], in assay [7] and in assay [8]. Further, the values for the AC50 in [3] and in assay [5] were 13.9 µM (active) and 30.4 µM (active), respectively.
With `COCCOCCOCCOC`, the outcome in [1], in [2], in [3], in assay [4], in assay [5] and in assay [6] was inactive. Also, the compound was classed as inactive in assay [7], in assay [8] and in assay [9].
For `CCCCC(CC)COC(=O)c1ccc(C(=O)OCC(CC)CCCC)cc1` (centres undefined), the result in assay [1], in assay [2], in [3], in assay [4], in assay [5] and in assay [6] was inactive. The compound was classed as inactive in [7] and in assay [8].
Regarding `CC[C@H](C)C(=O)O[C@H]1C[C@@H](C)C=C2C=C[C@H](C)[C@H](CC[C@@H]3C[C@@H](O)CC(=O)O3)[C@H]21`, the outcome in assay [1], in assay [2], in assay [4], in [6], in [7] and in assay [8] was inactive. Also, the AC50 in assay [5] is 0.0554 µM (active).
With `CCCCCCCCCCCCc1ccccc1`, the compound was called inactive in [1], in [2], in [3], in assay [4], in assay [5] and in assay [6]. Further, the compound was classed as inactive in [7], in assay [8] and in assay [9].
Consider `Nc1nc2ncc(CNc3ccc(C(=O)N[C@@H](CCC(=O)O)C(=O)O)cc3)nc2c(=O)[nH]1`, for which the compound was classed as inactive in assay [1], in [2], in assay [3], in assay [4], in [5] and in assay [6]. Also, the compound was called inactive in [7], in [8] and in assay [9].
In the case of `Cn1c(=O)c2c(ncn2C)n(C)c1=O`, the result in assay [1], in [2], in assay [3], in assay [4], in assay [5] and in assay [6] was inactive. Moreover, the compound was called inactive in assay [7] and in assay [8].
In the case of `NC(=O)NO`, the result in assay [1], in [2], in [3], in assay [4], in [5] and in [6] was inactive. For the same compound, the result in [7] and in [8] was inactive.
On to `O=c1[nH]c2ccc(S(=O)CCN3CCC(Cc4ccc(F)cc4)CC3)cc2o1` (centres undefined), for which the result in assay [1], in [2], in assay [4], in assay [5], in assay [6] and in assay [7] was inactive. Besides, the call in assay [8] was inactive. Further, in assay [3], the AC50 was 85.5 µM (active).

For orientation: AC50 means the concentration at which the activity in the assay is half-maximal.
